The nature of test [1]: qHTS assay for small molecules that induce genotoxicity in human embryonic kidney cells expressing luciferase-tagged ATAD5 (AID 651632). Also: nearly all actives have a fitted effect of over 15% in size. In a few lines:
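Genotoxicity read-out via ATAD5-luciferase: HEK293T cells, 16 hr compound incubation at 37C, Amplite detection.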
Background: In qHTS, concentration-response curves come from the screen itself.

A short description of test [2]: qHTS assay for small molecule agonists of the p53 signaling pathway - cell viability (AID 651633; calls by dose curve;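 also: p53RE-bla HCT reporter cells with a stable beta-lactamase p53 reporter; series mostly up to about 83 µM; nearly all actives have a fitted effect of over 30% in size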). In a few lines:
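p53RE-bla cells, seeded at 4,000 per well and rested 5 h at 37 C/5% CO2, received compounds in DMSO for 16 h at 37 C. CellTiter-Glo was then added, and luminescence was read after 30 min at room temperature to gauge cytotoxicity.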

The nature of test [3]: qHTS assay for small molecules that induce genotoxicity in human embryonic kidney cells expressing luciferase-tagged ATAD5 - cell viability (AID 651634; calls by dose curve; also: nearly all actives have a fitted effect of over 25% in size). In a few lines: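 Live-cell protease activity (CellTiter-Fluor, fluorescence) indicates viability. HEK293T cells with luciferase-tagged ATAD5; 15.5 hr compound treatment at 37C.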
Test [4] can be described thus: qHTS assay for small molecule disruptors of the mitochondrial membrane potential - cell viability (AID 720634; calls by dose curve;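 also: human HepG2 liver cancer cells; series mostly up to about 83 µM; nearly all actives have a fitted effect of over 20% in size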). In a few lines: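 Human hepatoma HepG2 cells were treated for 1 hr with test chemicals, then given m-MPI dye and CellTiter-Glo. Cell viability reflects luminescence proportional to cellular ATP.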
Test [5] is described as follows: qHTS assay to test for compound auto fluorescence at 590 nm (red) in HepG2 cells (AID 720674). In a few lines:
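Intrinsic compound fluorescence in the red window (Ex/Em 540/590 nm) is measured in attached HepG2 cells exposed for 1 hr, DMSO vehicle as baseline, benchmarked to Rose Bengal sodium.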

The nature of test [6]: qHTS assay to test for compound auto fluorescence at 535 nm (green) in HepG2 cells (AID 720675).
The nature of test [7]: qHTS assay to test for compound auto fluorescence at 590 nm (red) in HEK293 cells (AID 720679). In a few lines: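 Each well held 2,000 HEK293 cells in medium containing 10% dialyzed FBS. Following 4-5 hr attachment at 37C, 23 nL test compound or DMSO was added; plates sat overnight, and red fluorescence (540/590nm) was recorded.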
Test [8] can be described thus: qHTS assay to test for compound auto fluorescence at 535 nm (green) in HEK293 cells (AID 720680).
Test [9] in a line: qHTS assay to test for compound auto fluorescence at 460 nm (blue) in HEK293 cell free culture (AID 720681). In a few lines:
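Test compounds were pinned into cell-free culture medium (DMEM with 10% FBS) and fluorescence was read directly at Ex/Em 405/460 nm. Signals were expressed as fluorescence equivalents of triamterene, with DMSO vehicle as control.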

Test [10] is described as follows: qHTS assay to test for compound auto fluorescence at 535 nm (green) in HEK293 cell free culture (AID 720682). In a few lines:
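Measurement is a direct plate read of green fluorescence (485 nm in, 535 nm out) after compound addition to serum-supplemented DMEM lacking cells, with fluorescein used to express intensities.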

The nature of test [11]: qHTS assay to test for compound auto fluorescence at 590 nm (red) in HEK293 cell free culture (AID 720683). In a few lines: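 Tox21 10K library compounds were pinned into cell-free DMEM with 10% FBS and fluorescence was read at excitation 540 nm. Activity is expressed as Rose Bengal sodium equivalency.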
Test [12] is described as follows: qHTS assay to test for compound auto fluorescence at 590 nm (red) in HepG2 cell free culture (AID 720684). In a few lines: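 Red fluorescence (540 nm excitation, 590 nm emission) was measured after compound transfer into cell-free MEM supplemented with 10% FBS. Values are equivalencies against Rose Bengal sodium.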
The nature of test [13]: qHTS assay to test for compound auto fluorescence at 460 nm (blue) in HepG2 cell free culture (AID 720685). In a few lines: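 Compound (23 nL) or DMSO pinned into cell-free MEM with 10% FBS; blue fluorescence read at 405/460 nm excitation/emission, expressed as auto-fluorescence equivalency to triamterene.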
A short description of test [14]: qHTS assay to test for compound auto fluorescence at 535 nm (green) in HepG2 cell free culture (AID 720686).
Test [15] in a line: qHTS assay to test for compound auto fluorescence at 460 nm (blue) in HepG2 cells (AID 720687). In a few lines:
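Cells (2,000/well in MEM with 10% FBS) attached overnight at 37 C, then were exposed to compound or DMSO for 1 hr at 37 C, 5% CO2. Fluorescence read at Ex/Em 405/460 nm, expressed as triamterene-equivalent signal.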

Test [16] is described as follows: qHTS assay to test for compound auto fluorescence at 460 nm (blue) in HEK293 cells (AID 720678). In a few lines:
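Cells were seeded and left to adhere for 4-5 hr at 37C. Compounds were then pin-transferred. After an overnight incubation at 37C under 5% CO2, intrinsic fluorescence at 405/460 nm was measured and referenced to triamterene.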

In test [17] the target is Glucocorticoid receptor (Homo sapiens) (UniProt P04150). The experiment in a line: qHTS assay to identify small molecule antagonists of the glucocorticoid receptor (GR) signaling pathway (AID 720692; active = well fitted inhibition curve with a large enough effect in the signal ratio in the repeat runs, not every such curve was filed as active; the % refers to the signal ratio). In a few lines: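 Fluorescence from cleaved LiveBLAzer B/G FRET substrate reports GRE-driven beta-lactamase in HeLa cells; compounds are tested against 5 nM dexamethasone (final) over 18 h at 37 C, substrate incubation 2 h at room temperature.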

The target is the same in test [18]. The experiment in a line: qHTS assay to identify small molecule agonists of the glucocorticoid receptor (GR) signaling pathway (AID 720691; active = well fitted activation curve with a large enough effect in the signal ratio in the repeat runs, not every such curve was filed as active; the % refers to the signal ratio). In a few lines: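 Beta-lactamase reporter activity, read as fluorescence intensity, was measured in GR-bla HeLa cells exposed to compounds for 18 h at 37 C and then loaded with LiveBLAzer B/G FRET substrate for 2 h at room temperature.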

Test [19] can be described thus: qHTS assay for small molecule disruptors of the mitochondrial membrane potential (AID 720635). Also: potency is read from the fitted curve at half-maximal effect. In a few lines: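 HepG2 cells (2,000/well) attached overnight at 37C, then took compound for 1 hr at 37C, 5% CO2. Mito-MPS dye was added for 30 min; fluorescence was read at 490/535 nm (monomers) and 540/590 nm (aggregates).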

Molecules are shown by their SMILES. A number with no mark means an inactive call. Records with an inconclusive call do not appear. Active and inactive are the calls of the source. Unless noted, calls follow the shape of the dose curve; as a rule, active = well fitted curve in the direction sought with a large enough effect in the repeat runs; inconclusive = weak or mixed curves; inactive = no such curve, though single readings can be large; an effect the other way counts as inactive or inconclusive.

From PubChem BioAssay (Tox21) come the findings set out here.
% is scaled to controls: 0 for no effect and ±100 for the full control effect.

Chain of Glucocorticoid receptor (Homo sapiens) (P04150 whole entry, looked up): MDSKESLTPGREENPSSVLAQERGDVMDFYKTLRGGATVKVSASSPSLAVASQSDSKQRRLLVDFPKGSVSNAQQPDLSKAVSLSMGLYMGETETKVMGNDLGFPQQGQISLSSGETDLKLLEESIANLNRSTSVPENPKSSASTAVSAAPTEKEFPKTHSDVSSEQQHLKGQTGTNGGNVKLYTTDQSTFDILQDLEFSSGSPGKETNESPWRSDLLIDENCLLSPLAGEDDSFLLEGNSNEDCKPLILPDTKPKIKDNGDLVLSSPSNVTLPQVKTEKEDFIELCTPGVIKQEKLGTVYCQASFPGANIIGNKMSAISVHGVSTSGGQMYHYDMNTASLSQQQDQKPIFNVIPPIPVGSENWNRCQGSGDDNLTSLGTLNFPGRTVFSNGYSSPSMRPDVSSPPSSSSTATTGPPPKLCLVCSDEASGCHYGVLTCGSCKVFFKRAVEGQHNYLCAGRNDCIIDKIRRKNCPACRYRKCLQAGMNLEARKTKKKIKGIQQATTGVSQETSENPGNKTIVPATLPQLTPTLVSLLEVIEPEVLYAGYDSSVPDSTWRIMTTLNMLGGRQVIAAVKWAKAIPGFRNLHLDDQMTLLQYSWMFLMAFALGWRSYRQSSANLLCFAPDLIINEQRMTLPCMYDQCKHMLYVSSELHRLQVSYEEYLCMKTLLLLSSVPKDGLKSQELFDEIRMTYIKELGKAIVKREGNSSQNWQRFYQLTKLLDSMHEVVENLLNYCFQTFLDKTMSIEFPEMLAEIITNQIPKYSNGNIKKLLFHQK

Turning to `C=CCOCC(O)CS(=O)(=O)O` (stereo not drawn), the Potency result in test [1], in test [2], in test [3], in test [4], in [9] and in test [13] was “inactive” throughout. The Potency entry in test [15] is “inactive”. The outcome in [5], in test [6], in test [7], in test [8], in test [10] and in test [11] was inactive. Moreover, the compound was classed as inactive in [12] and in test [14].

For `CCCOc1ccccc1-c1nc2n[nH]nc2c(=O)[nH]1`, the Potency result in test [1], in [2], in [3], in test [4], in test [16] and in test [9] was “inactive” in each case. Moreover, the Potency entry in [13], in test [15] and in [17] was “inactive” throughout. Besides, the result in test [5], in test [6], in test [7], in [8], in [11] and in test [12] was inactive. The outcome in [14] was inactive.

In the case of `C1=C\CC/C=C\CC/C=C\CC/1`, the Potency entry in [1], in test [2], in [3], in [16], in test [9] and in [13] was “inactive” throughout. In addition, the Potency result in test [15] and in test [18] was “inactive” throughout. In addition, the result in test [5], in test [6], in test [7], in test [8], in [10] and in test [11] was inactive. Also, the result in [12] and in [14] was inactive.

With `C=CC(=O)N1CCOCC1`, the Potency result in test [1], in [2], in [3], in [9], in test [13] and in [15] was “inactive” each time. Besides, the call in test [5], in test [6], in test [7], in [8], in test [10] and in test [11] was inactive. Also, the outcome in [12] and in [14] was inactive.

For `CC(C)CCCC(C)CCCC(C)CCCCC(C)CCCC(C)CCCC(C)C` (stereo not drawn), the Potency entry in [1], in [2], in [3], in test [4], in test [9] and in test [13] was “inactive” throughout. In addition, in [15], the Potency result was “inactive”. Besides, the call in test [5], in test [6], in test [7], in test [8], in test [11] and in test [12] was inactive. In addition, the result in test [14] was inactive.

Take `OC/C=C/c1ccccc1`: the Potency entry in test [1], in test [2], in [3], in [4], in test [9] and in test [13] was “inactive” each time. In test [15], the Potency result was “inactive”. The compound was classed as inactive in [6], in test [7], in test [8], in [10], in [11] and in test [12]. The compound was classed as inactive in test [14].

Regarding `CCN1CCCC(OC(=O)C(c2ccccc2)c2ccccc2)C1` (stereo not drawn), the Potency result in test [1], in [2], in test [3], in [4] and in test [18] was “inactive” throughout. Moreover, the fluorescence, % of fluorescein control in [6] was 0.107% [at 18.6 µM]; in test [14] it was 0.088% [at 18.6 µM]. Moreover, the fluorescence, % of triamterene in [16] is 0.0169% [at 18.6 µM]. The fluorescence, % of fluorescent control in test [7] was -0.0352% [at 18.6 µM]; in [9], 0.0253% [at 18.6 µM]; in test [11], 0.138% [at 18.6 µM]; in [13], -0.0343% [at 18.6 µM]; in [15], 0.0078% [at 18.6 µM]. Moreover, the fluorescence, % of fluorescein in [8] is -0.0754% [at 18.6 µM]. Further, the activity change in [10] is 0.0002% [at 18.6 µM]. Besides, the fluorescence, % of Rose Bengal in test [12] was 0.44% [at 18.6 µM].

Turning to `CCCC=O`, the Potency entry in test [2], in [3], in test [4], in [19], in test [16] and in [9] was “inactive” in each case. Besides, the Potency result in [13], in [15] and in [17] was “inactive” throughout. In addition, the compound was classed as inactive in test [6], in test [7], in [8], in [11], in [12] and in test [14].

Take `O=Cc1ccccc1[N+](=O)[O-]`: the Potency entry in test [1], in test [2], in test [3], in test [4], in test [16] and in [9] was “inactive” in each case. Also, the Potency result in [13], in [15], in test [18] and in test [17] was “inactive” each time. Moreover, the call in test [6], in test [7], in [8], in test [10], in [11] and in test [12] was inactive. The call in test [14] was inactive.

As to `C(=C(c1ccccc1)c1ccccc1)c1ccccc1`, the Potency result in test [1], in [3], in test [4], in test [16], in [9] and in test [13] was “inactive” throughout. Besides, the Potency entry in test [15] and in [17] was “inactive” throughout. Moreover, the Potency in test [19] was 30.6 µM (active). Also, the compound was classed as inactive in [5], in test [6], in [7], in test [8], in test [11] and in test [12]. Besides, the call in [14] was inactive.
